# Most compounds without a hit are left out; they make up all but 3.5% or so of the library.
# Anthrax LF inh2: blocks Bacillus anthracis lethal factor protease | P15917 | multiplex microsphere protease cleavage assay, LF | inhibition, % at 10 µM | hit rate 0.12% among 360,000 | AID 588501; also: plate controls were buffer without enzyme for full effect and enzyme alone for no effect
# Target sequence (P15917 whole entry, looked up): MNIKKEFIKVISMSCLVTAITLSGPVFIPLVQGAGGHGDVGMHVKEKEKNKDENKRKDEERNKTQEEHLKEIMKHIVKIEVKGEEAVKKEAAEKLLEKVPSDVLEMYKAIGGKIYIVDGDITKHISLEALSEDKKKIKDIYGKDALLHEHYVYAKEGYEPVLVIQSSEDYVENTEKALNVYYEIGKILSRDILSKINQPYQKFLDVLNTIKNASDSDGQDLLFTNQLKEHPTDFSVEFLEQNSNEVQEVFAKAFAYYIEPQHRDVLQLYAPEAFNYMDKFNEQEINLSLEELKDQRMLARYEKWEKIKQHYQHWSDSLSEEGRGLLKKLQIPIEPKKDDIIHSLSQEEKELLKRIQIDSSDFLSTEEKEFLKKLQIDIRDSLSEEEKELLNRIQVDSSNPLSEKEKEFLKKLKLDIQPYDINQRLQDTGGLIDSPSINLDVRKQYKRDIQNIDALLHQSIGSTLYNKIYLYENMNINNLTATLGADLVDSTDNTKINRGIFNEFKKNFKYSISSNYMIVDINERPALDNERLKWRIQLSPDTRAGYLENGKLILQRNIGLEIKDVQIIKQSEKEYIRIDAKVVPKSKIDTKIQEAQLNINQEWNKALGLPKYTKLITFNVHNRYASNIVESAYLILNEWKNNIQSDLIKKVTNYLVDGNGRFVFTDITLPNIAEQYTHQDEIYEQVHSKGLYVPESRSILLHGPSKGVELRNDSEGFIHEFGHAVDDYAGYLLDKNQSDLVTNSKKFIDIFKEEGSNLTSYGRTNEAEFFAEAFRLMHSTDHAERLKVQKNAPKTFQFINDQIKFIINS
# Autofluor counter: compound fluorescence in toxin protease inhibitor counterscreen. compound autofluorescence counterscreen, microsphere flow cytometry; hits give high values. fluorescence intensity (concentration not given with the values). hit rate 3.1% among 360,000. AID 624483; in the data active = fluorescence intensity above about 16000; inconclusive = no clear call, values can overlap the other calls
# BoNT-A LC inh2: blocks Botulinum neurotoxin A light chain protease | hit rate 0.17% among 360,000 | multiplex microsphere protease substrate cleavage, flow cytometry | inhibition, % at 10 µM; also: plate controls were buffer without enzyme for full effect and enzyme alone for no effect
# BoNT F protease: blocks Botulinum neurotoxin F light chain protease; Multiplex microsphere protease cleavage assay, flow cytometry; inhibition, % at 10 µM; hit rate 0.22% among 360,000; AID 588497; in the data active = inhibition above about 35%, passing the limit was not always enough; inconclusive = no clear call, values can overlap the other calls; also: plate controls were buffer without enzyme for full effect and enzyme alone for no effect
# * hit, by the source's call; ? = inconclusive. Rule as the data show it, unless noted: active = inhibition above about 30%; inconclusive = no clear call, values can overlap the other calls; inactive = below that.
SMILES,Anthrax LF inh2,Autofluor counter,BoNT-A LC inh2,BoNT F protease
S=C(NC1CCCCC1)N1CCN(C2CCCCC2)CC1,-5.7,3313,-0.8,-3.1
Cc1ccc(N2C(=O)NC(=O)C3(Cc4ccccc4N4CCCC43)C2=O)cc1 (stereo not drawn),1.8,19892*,?,1.6
CCN(Cc1ccccc1)C(=O)CCS(=O)(=O)c1ccc2c(c1)CCN2C(C)=O,3.0,4467,0.0,3.8
Cc1ccc(OC(C)C(=O)O)cc1C (stereo not drawn),5.3,4507,0.4,20.9
O=C(NCCc1ccccc1)C(c1cccs1)N(C(=O)c1csnn1)C1CC1 (stereo not drawn),-10.4,20245*,?,7.2
COc1cccc(CNc2nc3cc(-c4cccc(C(F)(F)F)c4)sc3c(=O)n2C)c1,8.2,3661,0.6,1.5
Cn1c(Cc2ccccc2)nnc1SCC(=O)c1ccc(Br)s1,-3.2,23767*,-2.1,-4.4
CN(C)c1ccc(N/C=C/C(=O)c2ccc(F)cc2)cc1,-1.9,20250*,?,6.7
COCCn1c(SCC(=O)OC(C)C)nnc1-c1ccccc1,-7.3,24184*,-2.7,-3.3
COc1ccccc1NC(=O)CSc1ncn(-c2ccccc2)n1,-5.3,20548*,?,8.7
Cc1ccc2c(c1)C(c1ccc(F)cc1)N(C(=O)c1ccccc1Br)CC(=O)N2 (stereo not drawn),-3.5,3492,1.2,7.1
CCOc1ccccc1NC(=O)COC(=O)c1cc[n+]([O-])cc1,-2.7,4231,-0.4,-5.3
CCOc1ccc(N=C(NC#N)SCC)cc1,-6.5,13339,-6.0,-12.9
Cc1nc([N+](=O)[O-])c(Sc2nc3ccccc3[nH]2)n1Cc1ccccc1,-3.4,8495,0.6,0.8
Nc1nc(CN2CCN(c3ccccc3F)CC2)nc(Nc2ccccc2)n1,-1.1,16781*,-1.9,-5.7
O=C(c1cc2c(s1)CCCC2)N1CCC2(CC1)OCCO2,-0.1,23757*,?,-0.4
Cc1nc2n(n1)CC(O)CS2 (stereo not drawn),-0.7,23205*,-2.9,-5.6
O=C(COc1ccccc1Cl)N1CCN(c2ncccn2)CC1,0.9,22968*,-2.4,-3.0
CC(C)C(C(=O)Nc1ccc2c(c1)OCCO2)N1C(=O)c2ccccc2C1=O (stereo not drawn),-6.0,8355,-0.3,-6.7
COc1cc(S(=O)(=O)NC2CCCC2)ccc1F,-0.2,16811*,-0.9,-2.5
O=C(CSc1nc(-c2ccccc2)c(-c2ccccc2)[nH]1)NCc1ccco1,-3.0,23502*,0.3,-1.9
COc1ccccc1CNS(=O)(=O)c1ccc(NC(C)=O)cc1,-2.4,22915*,-1.6,-2.1
CCC(=Nc1ccc2c(c1)CCC2)c1c(O)n(C2CCCCC2)c(=O)[nH]c1=O,-0.3,22000*,?,-0.5
CCCNC(=O)Cn1c(=O)/c(=C\c2ccc(-c3cccc([N+](=O)[O-])c3)o2)s/c1=C\C(=O)C(C)(C)C,15.5,2727,32.6*,12.2
CCOCC(O)CS(=O)(=O)c1ccccn1 (stereo not drawn),-0.3,23197*,?,1.8
SMILES,Anthrax LF inh2,Autofluor counter,BoNT-A LC inh2,BoNT F protease
CSc1ccccc1NC(=O)CSCc1ccc(Br)cc1,-3.4,16464*,-1.0,-0.7
CC(=O)Nc1ccc(S(=O)(=O)Nc2nc3ccccc3nc2N2CCc3ccccc3C2)cc1,-3.6,2885,1.0,-9.5
CN=C1SC(CC(=O)Nc2cccc(C(F)(F)F)c2)C(=O)N1C (stereo not drawn),-1.4,16700*,-1.3,-5.0
O=C1NC(=O)[C@]2(Cc3ccccc3N3CCN(c4ccccc4)CC32)C(=O)N1c1ccccc1 (stereo partly drawn),-2.6,24028*,-2.1,-5.1
O=C(Nc1cccc(C(F)(F)F)c1)c1ccc2nc(N3C(=O)CCC3=O)sc2c1,-2.4,22304*,1.1,2.0
CN1CCN(C(=O)CCCOc2ccc(Cl)cc2Cl)CC1,-3.4,17214*,-2.8,-6.0
NC(=O)c1cc(S(=O)(=O)Nc2ccc(OC(F)(F)F)cc2)cs1,-2.6,3818,-2.0,0.1
COc1ccc(CN2C(=O)CCC2(C)C(=O)NC2CCCCCC2)cc1 (stereo not drawn),-3.0,23241*,-1.9,0.6
COc1ccc(NC(=O)c2sc3nc(Cc4ccccc4)cc(C(F)(F)F)c3c2N)cc1OC,2.1,2000,1.5,-6.8
CCC(=O)c1ccc(OCC(=O)OCC(=O)NCC2CCCCC2)cc1,-1.8,5366,0.4,6.6
O=C(Oc1ccc(N(Cc2cccs2)C2=NS(=O)(=O)c3ccccc32)cc1)c1ccccc1,-7.0,23485*,?,-3.8
Cc1ccccc1-c1cnc(C(O)c2cccc(C)c2C)[nH]1 (stereo not drawn),-3.3,3955,-0.3,-0.8
N#Cc1cc([N+](=O)[O-])cnc1NCC(O)CO (stereo not drawn),0.4,3828,0.2,1.3
Cc1c(C(=O)Nc2ccc(F)cc2)oc2ccc(S(=O)(=O)N3CCC4(CC3)OCCO4)cc12,-1.0,21736*,3.9,4.7
CCCCOc1ccc(C(=O)NCCCC(=O)N2CCCCC2)cc1,-7.0,6659,-1.5,-9.4
CCOC(=O)CC1(C)c2nc(NC(C)=O)sc2Cc2sc(NC(C)=O)nc21,-9.3,6214,0.7,-5.9
COc1ccc(C(=O)CC(Nc2ccc([N+](=O)[O-])cc2)c2ccc(OC)cc2)cc1 (stereo not drawn),-1.5,24070*,-1.9,-4.5
O=C(NN=Cc1ccccc1OC(F)F)c1cccc(S(=O)(=O)N2CCCC2)c1,-2.7,3667,-0.4,-6.4
COCCn1c(Cc2ccccc2)nnc1SCC(=O)NC(C)(C)C,-3.4,8229,-0.1,6.1
CCC(=NCCc1c[nH]c2ccccc12)c1c(O)n(C)c(=O)n(C)c1=O,-0.3,22284*,-0.1,2.5
C[C@H](CO)N1C[C@H](C)[C@@H](CN(C)S(C)(=O)=O)Oc2ccc(NS(=O)(=O)c3cn(C)cn3)cc2C1=O,-0.4,3997,0.2,-2.9
CCCC(=O)Nc1ccc(C(=O)NNC(=O)c2cccs2)cc1,-1.7,22535*,3.1,3.4
Clc1ccc2nc(SCc3nnc(-c4ccccc4)o3)[nH]c2c1,0.8,23021*,?,-3.6
Cn1c(=O)c(NCCO)c2c3c(cccc31)C(=O)c1ccccc1-2,0.8,4675,6.0,9.7
COc1ccc(C)cc1NC(=O)c1ccc2c(c1)OCO2,0.2,21822*,2.0,1.6
SMILES,Anthrax LF inh2,Autofluor counter,BoNT-A LC inh2,BoNT F protease
CCCn1c2ccccc2c2nnc(SCC(=O)OC)nc21,-5.4,20508*,4.7,6.3
CC1=CC(C)(C)N2C(=O)C3(C(C#N)=C(N)OC4=C3C(=O)CCC4)c3c(C)c(C)cc1c32 (stereo not drawn),-2.1,17514*,-3.7,-5.8
COc1ccc(-n2c3c(c(=O)[nH]c2=O)C(C(F)(F)F)(C(F)(F)F)N=C(CC(C)C)N3)cc1,-0.7,19298*,3.8,5.7
CC(NC(=O)/C=C/c1ccc(Br)cc1)c1ccccc1 (stereo not drawn),-0.7,1977,-0.4,-6.0
CC(C)C1Oc2ccccc2N(CC(=O)NCCCN2C(C)CCCC2C)C1=O (stereo not drawn),1.9,23299*,-0.2,2.4
CCCCC(=O)Nc1ccc(C(=O)N2CCC(C(=O)OCC)CC2)cc1,1.6,23061*,1.4,3.2
O=C(CN1C(=O)/C(=C\C=C\c2ccccc2)SC1=S)Nc1ccc(F)cc1,17.5,2623,33.6*,18.3
O=C(NCCO)/C(=C\c1ccco1)NC(=O)c1cccs1,-7.3,3989,1.0,4.8
C=CCn1c(SCC(=O)C(C)(C)C)nnc1-c1cccs1,-0.5,23404*,-0.2,0.4
COc1cc(-c2c(CCO)sc3ccccc23)cc(OC)c1OC,-3.6,5544,0.8,20.8
